Assay results reported in article PMC5540273 (PLoS ONE, 2017).

Legend:
Settings in all cases: concentration: 1 μM, replicates: in singlicate; n = 1
[1] = tested on: WNK4
[2] = tested on: T1, YANK1
T1 construct: gene STK32A

[3] = tested on: T2, YANK2
T2 construct: gene STK32B

[4] = tested on: T3, YANK3
T3 construct: gene STK32C

[5] = tested on: T4, YES
T4 construct: gene YES1

[6] = tested on: T5, YSK1
T5 construct: gene STK25

[7] = tested on: T6, YSK4
T6 construct: gene MAP3K19

[8] = tested on: ZAK
[9] = tested on: ZAP70
[10] = tested on: T7, p38-alpha
T7 construct: gene MAPK14

[11] = tested on: T8, p38-beta
T8 construct: gene MAPK11

[12] = tested on: p38-delta
[13] = tested on: T9, p38-gamma
T9 construct: gene MAPK12
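Further: KINOMEscan kinase panel screen.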

SMILES | %Inh [1] | %Inh [2] | %Inh [3] | %Inh [4] | %Inh [5] | %Inh [6] | %Inh [7] | %Inh [8] | %Inh [9] | %Inh [10] | %Inh [11] | %Inh [12] | %Inh [13]
Cc1cccc(-c2nc(Nc3ccc4[nH]nnc4c3)c3ccccc3n2)n1 [GW867587] | 0% | 0% | 0% | 1% | 0% | 0% | 0% | 0% | 0% | 0% | 0% | 0% | 0%
Nc1nc(-c2ccccn2)c(-c2ccnc3ccccc23)s1 [GW548057] | 88% | 0% | 7% | 0% | 13% | 14% | 4% | 0% | 4% | 54% | 0% | 29% | 0%
N#Cc1ccc(Oc2ccc(Nc3ncnc4cc[nH]c34)cc2Cl)cc1 | 19% | 19% | 22% | 0% | 0% | 0% | 20% | 18% | 0% | 19% | 14% | 3% | 10%
CCC(CC)(CC)n1cnc2c(N)ncnc21 [SKF-97620] | 23% | 18% | 12% | 9% | 0% | 0% | 31% | 0% | 29% | 3% | 8% | 0% | 1%
O=C(Nc1n[nH]c2nc(-c3ccco3)c(Br)cc12)c1ccc(CN2CCCC2)cc1.O=C(O)[C@H](O)[C@@H](O)C(=O)O [SB-742352] | 0% | 0% | 0% | 0% | 1% | 0% | 49% | 29% | 0% | 0% | 0% | 0% | 10%
COc1ccc(-c2oc3ncnc(N)c3c2-c2ccc(OC)cc2)cc1 [SB-589132] | 55% | 19% | 12% | 21% | 44% | 6% | 57% | 9% | 0% | 7% | 0% | 42% | 8%
Nc1nccc2scc(-c3ccc4c(c3)CCN4C(=O)Cc3cc(F)ccc3F)c12 [GSK2587663] | 5% | 26% | 0% | 20% | 10% | 11% | 32% | 9% | 0% | 0% | 0% | 39% | 0%
CCCc1ccc(S(=O)(=O)NC2CCN(c3ccnc(Nc4ccc(OC)cc4)n3)C2)cc1 (stereo not shown) [GSK1379737] | 45% | 0% | 0% | 16% | 5% | 0% | 30% | 8% | 0% | 10% | 0% | 26% | 31%
Cl.O=S(=O)(c1cccc(F)c1)c1ccc(Nc2ncnc3cc(Br)sc23)cc1Cl [GSK306886] | 0% | 0% | 0% | 0% | 14% | 30% | 0% | 6% | 0% | 42% | 0% | 26% | 8%
Cl.c1ccc(Cn2ncc3cc(Nc4ncnc5ccccc45)ccc32)cc1 [GW273749] | 0% | 6% | 0% | 0% | 16% | 17% | 30% | 0% | 0% | 10% | 0% | 39% | 0%
CCc1nc(-c2cccc(N(C)S(=O)(=O)c3ccccc3)c2)c(-c2ccnc(Nc3ccc(N4CCN(C(C)=O)CC4)nc3)n2)s1 [GSK1645895] | 0% | 5% | 18% | 11% | 33% | 26% | 29% | 83% | 0% | 60% | 0% | 7% | 0%
Cl.c1ccc(Cn2ccc3cc(Nc4ncnc5ccccc45)ccc32)cc1 [GW275568] | 6% | 18% | 0% | 0% | 15% | 7% | 4% | 6% | 1% | 2% | 0% | 30% | 8%
CNc1nccc(-c2c(-c3ccc(F)cc3)ncn2C2CCN(C)CC2)n1 [SB-222903] | 9% | 0% | 17% | 6% | 0% | 0% | 7% | 0% | 0% | 98.6% | 13% | 9% | 0%
CCc1nc(-c2cccc(C)c2)c(-c2ccnc(NC(=O)c3ccccc3)c2)s1 | 18% | 13% | 41% | 15% | 19% | 2% | 23% | 0% | 0% |  | 68% |  | 32%
O=C(CCO)NCCn1ccc2ncnc(Nc3ccc(Oc4cccc(C(F)(F)F)c4)c(Cl)c3)c21 | 0% | 0% | 0% | 0% | 0% | 0% | 0% | 0% | 0% | 0% | 0% | 10% | 5%
